Assay [1] addresses Bile acid receptor (Homo sapiens) (UniProt Q96RI1). Nature of the assay: ATG_FXR_TRANS: Attagene TRANS-FACTORIAL HepG2 Assay for Farnesoid X Receptor (FXR) (AID 2282979; active = hit-call score of the fitted dose curve at least 0.9, where 1 is the maximum;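 also: hits raise reporter mRNA above DMSO so AC50 marks FXR activation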). The conditions noted are these: HepG2 Attagene TRANS FXR-GAL4 reporter transcription. Summed up: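 HepG2 cells were transiently transfected with GAL4-UAS reporters driven by chimeric NR-Gal4 proteins and dosed for 24 h. Reporter mRNA was quantified by RT-PCR, fluorescent labelling, HpaI digestion and capillary electrophoresis, with gain of signal scored versus DMSO.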

The nature of assay [2]: ATG_M_06_TRANS: Attagene TRANS-FACTORIAL HepG2 Assay for M06 Transcription Factor (Internal Marker) (AID 2282983; active = hit-call score of the fitted dose curve at least 0.9, where 1 is the maximum). Particulars: HepG2 Attagene TRANS M06 internal marker reporter. An outline of the steps:
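mRNA levels of a reporter transcript, quantified as FAM fluorescence on capillary electrophoresis, served as readout. HepG2 cells expressing exogenous GAL4-chimera reporter constructs were exposed for 24 h. Gain of signal over DMSO was evaluated.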

A short description of assay [3]: ATG_M_32_TRANS: Attagene TRANS-FACTORIAL HepG2 Assay for M32 Transcription Factor (Internal Marker) (AID 2282984; active = hit-call score of the fitted dose curve at least 0.9, where 1 is the maximum;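 also: transcript level of a background control reporter unit measured by RT-PCR and capillary electrophoresis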). Particulars: HepG2 Attagene TRANS M32 internal marker reporter. An outline of the steps:
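After 24 h dosing of transfected HepG2 cells, total RNA was reverse-transcribed, reporter sequences PCR-amplified, 6-FAM labelled by primer extension and HpaI-digested before capillary electrophoresis. Signal increase over DMSO was fitted.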

In assay [4] the target is Nuclear receptor subfamily 4 group A member 2 (Homo sapiens) (UniProt P43354). The assay is described as follows: ATG_NURR1_TRANS: Attagene TRANS-FACTORIAL HepG2 Assay for human Nuclear Receptor Related Protein 1 (NURR1) (AID 2282985; active = hit-call score of the fitted dose curve at least 0.9, where 1 is the maximum). Particulars: HepG2 Attagene TRANS reporter, mRNA readout. Summed up: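 Chimeric NR-Gal4 fusion activity measured in HepG2 after 24 h treatment. Reporter transcripts detected by RT-PCR and capillary electrophoresis fluorescence; positive-direction curve fitting against DMSO.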

Assay [5] deals with Transcriptional activator Myb (Homo sapiens) (UniProt P10242). The assay is described as follows: ATG_Myb_CIS: Attagene CIS-FACTORIAL HepG2 Assay for human Myeloblastosis (Myb) Proto-Oncogene Transcription Factor (AID 2282986). Particulars: HepG2 Attagene CIS-FACTORIAL Myb reporter transcription; actives raise or lower the signal. Summed up:
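In this HepG2 transient-transfection format, cis-regulated reporter mRNA is quantified 24 h post-dosing by RT-PCR with capillary electrophoresis, fitted bidirectionally to DMSO baseline.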

In assay [6] the target is Nuclear respiratory factor 1 (Homo sapiens) (UniProt Q16656). Nature of the assay: ATG_NRF1_CIS: Attagene CIS-FACTORIAL HepG2 Assay for human Nuclear Respiratory Factor 1 (NRF1) Orphan Gene (AID 2282987). The conditions noted are these: HepG2 NRF1 cis-element reporter, Attagene multiplex; actives raise or lower the signal. Summed up: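 Using DMSO as baseline, gain- or loss-of-signal was fitted for reporter mRNA levels in HepG2 cells transiently transfected with cis-regulated reporter units. Samples were taken 24 h after dosing and read by RT-PCR with capillary electrophoresis.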

Assay [7] can be described thus: ATG_NFI_CIS: Attagene CIS-FACTORIAL HepG2 Assay for human Nuclear Factor I (NFI) (AID 2282989). The conditions noted are these: HepG2 cis-regulatory reporter, NFI response element transcription; actives raise or lower the signal. An outline of the steps: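 Cells: human liver HepG2, transiently transfected with promoter-regulated reporter transcription units. Exposure 24 h. Detection: fluorescent RT-PCR products separated by capillary electrophoresis, normalised to DMSO negative control.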

Assay [8] concerns the target Myc proto-oncogene protein (Homo sapiens) (UniProt P01106). Nature of the assay: ATG_Myc_CIS: Attagene CIS-FACTORIAL HepG2 Assay for human Myelocytomatosis (Myc) Proto-Oncogene Transcription Factor (AID 2282990). The conditions noted are these: HepG2, Attagene cis-reporter transcription factor activity; actives raise or lower the signal. Summed up: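 DMSO-normalised, bidirectionally fitted reporter mRNA signal. HepG2 cells transfected with cis reporter constructs, treated 24 h; transcripts detected by RT-PCR, 6-FAM primer extension and CE.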

Assay [9] in a line: ATG_NF_kB_CIS: Attagene CIS-FACTORIAL HepG2 Assay for human Nuclear Factor Kappa B (NF-kB) (AID 2282991). The conditions noted are these: HepG2 Attagene cis-factorial NF-kB reporter mRNA; actives raise or lower the signal. An outline of the steps:
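Endpoint from a 52-component multiplexed HepG2 reporter panel: cis-regulated transcription units transiently transfected, 24 h dosing, reporter mRNA quantified by RT-PCR and capillary electrophoresis, scored as increase or decrease against DMSO.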

Assay [10] is described as follows: ATG_NRF2_ARE_CIS: Attagene CIS-FACTORIAL HepG2 Assay for human Nuclear Factor Erythroid 2 Related Factor 2 (NFR2) response to Antioxidant Response Elements (ARE) (AID 2282992). The conditions noted are these: HepG2 Attagene ARE/NRF2 reporter, transcription factor activity; actives raise or lower the signal. An outline of the steps:
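Endogenous transcription factor activity read out as reporter transcript levels (RT-PCR plus capillary electrophoresis, fluorescence) in transiently transfected HepG2 cells. Measured at 24 h after dosing; gain or loss of signal fitted versus DMSO.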

Assay [11] can be described thus: ATG_Oct_MLP_CIS: Attagene CIS-FACTORIAL HepG2 Assay for human Octamer-Binding Transcription Factor (Oct) (AID 2282993). The conditions noted are these: HepG2 Attagene cis-factorial Oct reporter, mRNA; actives raise or lower the signal. An outline of the steps: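 HepG2, transient MRTU transfection, cis promoter elements; 24 h dosing; RT-PCR/CE fluorescence read-out of reporter mRNA; fit both directions vs DMSO.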

The target in assay [12] is Cellular tumor antigen p53 (Homo sapiens) (UniProt P04637). Nature of the assay: ATG_p53_CIS: Attagene CIS-FACTORIAL HepG2 Assay for human p53 Transcription Factor (AID 2282994). The conditions noted are these: HepG2 p53 cis-element reporter, Attagene mRNA; actives raise or lower the signal. An outline of the steps: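 Endogenous p53 activity read in transiently transfected HepG2 from a cis-element-driven reporter transcript after 24 h exposure. RNA reverse-transcribed, PCR-amplified, fluorescently labelled and sized by capillary electrophoresis; gain or loss fitted against DMSO baseline.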

The nature of assay [13]: BSK_3C_TissueFactor: BioMAP Diversity Plus: 3C Assay for Tissue Factor Biomarker Activity (AID 2282997). Particulars: BioMAP 3C HUVEC, tissue factor biomarker readout; actives raise or lower the signal. An outline of the steps: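 Tissue Factor measured by ELISA, 24 h after treatment of primary HUVEC in the BioMAP 3C setting.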
Assay [14] is described as follows: BSK_3C_uPAR: BioMAP Diversity Plus: 3C Assay for Urokinase-type plasminogen activator receptor (uPAR) Biomarker Activity (AID 2282998). Particulars: BioMAP 3C HUVEC, uPAR biomarker ELISA; actives raise or lower the signal. An outline of the steps:
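A multiplexed primary-cell system built on human umbilical vein endothelium was used, with chemical present for 24 h before reading. Cell-surface uPAR was detected by ELISA; signal change in either direction counted against DMSO.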
A general note: In an ELISA, binding on a coated surface is turned into a signal by an enzyme label.

Assay [15] can be described thus: BSK_3C_VCAM1: BioMAP Diversity Plus: 3C Assay for Vascular cell adhesion molecule 1 (VCAM1) Biomarker Activity (AID 2282999). The conditions noted are these: BioMAP 3C HUVEC, VCAM1 ELISA, cytokine-stimulated; actives raise or lower the signal. Summed up:
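Vascular primary endothelium (human umbilical vein) was exposed to chemicals and assayed 24 h later. VCAM-1 levels came from ELISA, with DMSO serving as baseline for bidirectional fitting.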

The nature of assay [16]: BSK_4H_Eotaxin3: BioMAP Diversity Plus: 4H Assay for Eotaxin 3 Biomarker Activity (AID 2283000).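 As to outcome: CCL26 protein level quantified by ELISA in parallel with SRB cytotoxicity check.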 Particulars: primary human endothelial cells (HUVEC); actives raise or lower the signal. An outline of the steps:
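Eotaxin-3 (CCL26) levels were measured by ELISA in HUVEC primary cultures 24 h post-dosing. Gain or loss of signal was fitted in both directions, with DMSO serving as baseline and negative control.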

In assay [17] the target is Glucocorticoid receptor (Homo sapiens) (UniProt P04150). Nature of the assay: ATG_GR_TRANS: Attagene TRANS-FACTORIAL HepG2 Assay for human Glucocorticoid Receptor (GR) (AID 2282978; active = hit-call score of the fitted dose curve at least 0.9, where 1 is the maximum;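 also: activators score as hits since higher reporter transcript over DMSO is fitted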). Particulars: HepG2 Attagene TRANS GR reporter, mRNA transcription. An outline of the steps:
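Exogenous NR-GAL4 fusion activity was assessed through induced GAL4-UAS reporter transcripts in transfected human HepG2 cells, quantified after 24 h by RT-PCR and fluorescent capillary electrophoresis with DMSO as baseline.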

For assay [18], the target named is Oxysterols receptor LXR-alpha (Homo sapiens) (UniProt Q13133). Nature of the assay: ATG_LXRa_TRANS: Attagene TRANS-FACTORIAL HepG2 Assay for human Liver X Receptor alpha (LXRa) (AID 2282980; active = hit-call score of the fitted dose curve at least 0.9, where 1 is the maximum). The conditions noted are these: HepG2 Attagene TRANS reporter, LXRa transactivation. Summed up:
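HepG2 cells transiently transfected with GAL4-UAS reporter units for chimeric NR-Gal4 proteins, exposed to chemicals for 24 h. Reporter mRNA quantified by RT-PCR and capillary electrophoresis; gain of signal fitted relative to DMSO.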

The target of assay [19] is Hepatocyte nuclear factor 4-alpha (Homo sapiens) (UniProt P41235). Nature of the assay: ATG_HNF4a_TRANS: Attagene TRANS-FACTORIAL HepG2 Assay for human Hepatocyte Nuclear Factor 4 alpha (HNF4a) (AID 2282982; active = hit-call score of the fitted dose curve at least 0.9, where 1 is the maximum). The conditions noted are these: HepG2 HNF4a transactivation reporter, mRNA readout. Summed up: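 In this trans-factorial format, a chimeric HNF4a-GAL4 fusion drives a GAL4-UAS reporter in transfected HepG2 liver cells. After 24 h treatment, reporter mRNA induction is measured by RT-PCR with capillary electrophoresis, relative to DMSO.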

Where “and” joins values, the source holds several entries; their conditions need not be identical. Equal values may be shown once. Records with an inconclusive call do not appear. Some structures have more than one record in an assay (separate samples or runs), and their calls can disagree. Calls of active or inactive are those of the source. The calls were made as follows, unless noted: active = hit-call score of the fitted dose curve at least 0.9, where 1 is the maximum; inactive = score below 0.9.

Chain of Nuclear receptor subfamily 4 group A member 2 (Homo sapiens) (P43354 whole entry, looked up, the tested form may be a part): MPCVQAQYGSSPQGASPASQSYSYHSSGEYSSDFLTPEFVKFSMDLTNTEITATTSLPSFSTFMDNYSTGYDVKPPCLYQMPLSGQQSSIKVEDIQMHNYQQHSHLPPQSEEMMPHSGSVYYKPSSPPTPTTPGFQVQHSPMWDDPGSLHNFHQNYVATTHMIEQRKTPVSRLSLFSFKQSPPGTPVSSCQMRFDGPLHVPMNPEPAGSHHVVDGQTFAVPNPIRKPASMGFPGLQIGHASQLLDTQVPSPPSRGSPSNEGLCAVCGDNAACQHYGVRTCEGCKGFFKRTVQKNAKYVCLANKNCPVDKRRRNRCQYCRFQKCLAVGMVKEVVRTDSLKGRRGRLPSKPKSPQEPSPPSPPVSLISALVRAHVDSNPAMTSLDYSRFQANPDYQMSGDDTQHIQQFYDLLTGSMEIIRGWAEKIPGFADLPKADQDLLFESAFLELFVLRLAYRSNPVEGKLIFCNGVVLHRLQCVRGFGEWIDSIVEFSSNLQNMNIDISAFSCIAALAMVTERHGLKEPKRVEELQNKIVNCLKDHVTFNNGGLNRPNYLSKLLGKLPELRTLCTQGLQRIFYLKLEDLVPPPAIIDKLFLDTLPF
Chain of Glucocorticoid receptor (Homo sapiens) (P04150 whole entry, looked up, the tested form may be a part): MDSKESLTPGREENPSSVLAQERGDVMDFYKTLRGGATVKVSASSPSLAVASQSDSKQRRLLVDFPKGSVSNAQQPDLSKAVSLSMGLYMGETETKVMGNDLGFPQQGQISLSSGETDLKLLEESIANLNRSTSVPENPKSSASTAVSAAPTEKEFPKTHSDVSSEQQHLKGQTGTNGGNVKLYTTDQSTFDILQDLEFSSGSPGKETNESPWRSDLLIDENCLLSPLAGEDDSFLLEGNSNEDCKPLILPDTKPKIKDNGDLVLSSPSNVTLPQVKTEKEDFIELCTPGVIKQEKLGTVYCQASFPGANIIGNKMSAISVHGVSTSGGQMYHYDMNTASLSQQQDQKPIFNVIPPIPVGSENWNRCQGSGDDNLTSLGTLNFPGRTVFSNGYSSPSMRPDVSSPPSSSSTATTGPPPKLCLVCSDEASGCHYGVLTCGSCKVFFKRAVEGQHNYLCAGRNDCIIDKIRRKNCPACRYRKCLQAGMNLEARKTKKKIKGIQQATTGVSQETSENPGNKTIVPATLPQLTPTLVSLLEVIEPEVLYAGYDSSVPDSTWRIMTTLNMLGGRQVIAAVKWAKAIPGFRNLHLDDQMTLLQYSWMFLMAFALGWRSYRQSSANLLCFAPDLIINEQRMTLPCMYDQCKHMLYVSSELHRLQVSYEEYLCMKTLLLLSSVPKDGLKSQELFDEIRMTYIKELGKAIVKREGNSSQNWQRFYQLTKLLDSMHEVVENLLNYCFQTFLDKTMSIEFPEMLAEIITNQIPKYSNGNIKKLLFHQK
Chain of Cellular tumor antigen p53 (Homo sapiens) (P04637 whole entry, looked up): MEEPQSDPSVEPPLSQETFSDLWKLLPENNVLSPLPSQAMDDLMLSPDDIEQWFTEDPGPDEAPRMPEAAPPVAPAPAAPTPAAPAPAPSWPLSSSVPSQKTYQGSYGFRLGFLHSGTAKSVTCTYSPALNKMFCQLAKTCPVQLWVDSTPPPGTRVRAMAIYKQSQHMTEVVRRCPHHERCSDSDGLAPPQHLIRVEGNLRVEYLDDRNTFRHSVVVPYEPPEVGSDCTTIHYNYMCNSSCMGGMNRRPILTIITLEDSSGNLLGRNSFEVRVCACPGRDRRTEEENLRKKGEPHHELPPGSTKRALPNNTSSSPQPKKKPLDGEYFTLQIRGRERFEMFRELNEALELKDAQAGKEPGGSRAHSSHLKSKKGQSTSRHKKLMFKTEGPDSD
Chain of Bile acid receptor (Homo sapiens) (Q96RI1 whole entry, looked up, the tested form may be a part): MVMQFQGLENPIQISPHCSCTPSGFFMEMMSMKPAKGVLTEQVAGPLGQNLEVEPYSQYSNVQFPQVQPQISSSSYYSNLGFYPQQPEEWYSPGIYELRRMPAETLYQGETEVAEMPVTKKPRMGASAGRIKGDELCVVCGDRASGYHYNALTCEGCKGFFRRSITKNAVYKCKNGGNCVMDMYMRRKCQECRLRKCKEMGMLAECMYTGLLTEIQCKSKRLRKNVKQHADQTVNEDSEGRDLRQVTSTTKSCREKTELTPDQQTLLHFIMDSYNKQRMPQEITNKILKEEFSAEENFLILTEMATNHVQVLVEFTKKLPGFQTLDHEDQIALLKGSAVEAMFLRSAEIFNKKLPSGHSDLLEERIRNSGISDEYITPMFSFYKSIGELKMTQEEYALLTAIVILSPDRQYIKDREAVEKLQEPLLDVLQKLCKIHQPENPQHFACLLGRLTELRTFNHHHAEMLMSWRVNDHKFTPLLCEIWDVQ
Chain of Oxysterols receptor LXR-alpha (Homo sapiens) (Q13133 whole entry, looked up, the tested form may be a part): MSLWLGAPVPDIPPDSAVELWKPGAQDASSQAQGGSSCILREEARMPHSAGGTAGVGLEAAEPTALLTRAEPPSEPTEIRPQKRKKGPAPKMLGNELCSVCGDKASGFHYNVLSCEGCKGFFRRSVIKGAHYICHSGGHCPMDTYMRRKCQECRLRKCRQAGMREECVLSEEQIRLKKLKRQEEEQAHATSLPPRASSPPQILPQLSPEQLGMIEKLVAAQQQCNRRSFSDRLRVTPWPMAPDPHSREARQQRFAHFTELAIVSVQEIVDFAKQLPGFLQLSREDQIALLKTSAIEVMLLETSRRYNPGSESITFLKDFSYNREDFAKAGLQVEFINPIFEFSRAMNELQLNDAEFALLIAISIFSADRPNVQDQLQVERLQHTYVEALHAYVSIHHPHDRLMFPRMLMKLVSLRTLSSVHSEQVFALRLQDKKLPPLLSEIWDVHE
Chain of Hepatocyte nuclear factor 4-alpha (Homo sapiens) (P41235 whole entry, looked up, the tested form may be a part): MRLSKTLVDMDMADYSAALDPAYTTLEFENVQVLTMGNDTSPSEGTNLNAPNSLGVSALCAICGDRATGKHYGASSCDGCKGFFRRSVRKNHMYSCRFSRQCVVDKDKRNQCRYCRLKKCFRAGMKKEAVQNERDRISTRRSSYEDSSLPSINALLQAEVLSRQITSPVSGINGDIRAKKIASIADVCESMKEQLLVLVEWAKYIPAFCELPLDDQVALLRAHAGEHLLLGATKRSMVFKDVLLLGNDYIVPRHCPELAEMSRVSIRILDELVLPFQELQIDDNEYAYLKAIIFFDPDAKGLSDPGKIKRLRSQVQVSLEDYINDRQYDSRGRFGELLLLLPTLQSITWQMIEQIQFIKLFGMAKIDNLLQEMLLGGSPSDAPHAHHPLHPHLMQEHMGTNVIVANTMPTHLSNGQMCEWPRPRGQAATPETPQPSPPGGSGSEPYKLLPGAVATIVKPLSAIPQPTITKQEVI
Chain of Transcriptional activator Myb (Homo sapiens) (P10242 whole entry, looked up): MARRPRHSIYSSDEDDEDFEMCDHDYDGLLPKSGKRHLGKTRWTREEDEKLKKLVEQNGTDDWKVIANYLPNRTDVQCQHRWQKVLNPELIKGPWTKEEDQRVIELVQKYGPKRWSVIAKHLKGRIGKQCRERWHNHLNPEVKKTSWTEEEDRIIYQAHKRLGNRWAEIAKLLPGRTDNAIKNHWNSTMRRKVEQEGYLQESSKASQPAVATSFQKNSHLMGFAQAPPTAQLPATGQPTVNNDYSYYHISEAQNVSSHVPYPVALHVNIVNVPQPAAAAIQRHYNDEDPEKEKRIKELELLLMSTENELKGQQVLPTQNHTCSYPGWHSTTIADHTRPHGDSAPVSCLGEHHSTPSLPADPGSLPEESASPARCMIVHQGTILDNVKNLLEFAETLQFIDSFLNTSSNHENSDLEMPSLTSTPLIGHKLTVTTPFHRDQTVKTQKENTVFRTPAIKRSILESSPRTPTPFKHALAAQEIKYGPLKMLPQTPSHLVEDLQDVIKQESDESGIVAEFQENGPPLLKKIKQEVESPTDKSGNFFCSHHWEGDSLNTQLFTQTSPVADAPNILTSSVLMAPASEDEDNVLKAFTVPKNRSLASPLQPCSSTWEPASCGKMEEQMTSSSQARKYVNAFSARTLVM
Chain of Myc proto-oncogene protein (Homo sapiens) (P01106 whole entry, looked up): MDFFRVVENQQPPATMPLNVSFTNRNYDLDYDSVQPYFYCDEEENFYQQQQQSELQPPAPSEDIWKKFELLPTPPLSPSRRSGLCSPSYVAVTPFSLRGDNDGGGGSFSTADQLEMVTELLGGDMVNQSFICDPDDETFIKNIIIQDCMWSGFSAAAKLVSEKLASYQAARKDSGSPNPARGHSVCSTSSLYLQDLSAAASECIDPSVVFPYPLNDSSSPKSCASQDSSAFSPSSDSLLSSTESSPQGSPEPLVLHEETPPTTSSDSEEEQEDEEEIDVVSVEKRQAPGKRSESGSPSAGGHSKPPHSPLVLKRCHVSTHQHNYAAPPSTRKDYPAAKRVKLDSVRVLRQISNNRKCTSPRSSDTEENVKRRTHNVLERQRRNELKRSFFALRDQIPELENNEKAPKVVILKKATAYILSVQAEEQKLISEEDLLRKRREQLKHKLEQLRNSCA
Chain of Nuclear respiratory factor 1 (Homo sapiens) (Q16656 whole entry, looked up): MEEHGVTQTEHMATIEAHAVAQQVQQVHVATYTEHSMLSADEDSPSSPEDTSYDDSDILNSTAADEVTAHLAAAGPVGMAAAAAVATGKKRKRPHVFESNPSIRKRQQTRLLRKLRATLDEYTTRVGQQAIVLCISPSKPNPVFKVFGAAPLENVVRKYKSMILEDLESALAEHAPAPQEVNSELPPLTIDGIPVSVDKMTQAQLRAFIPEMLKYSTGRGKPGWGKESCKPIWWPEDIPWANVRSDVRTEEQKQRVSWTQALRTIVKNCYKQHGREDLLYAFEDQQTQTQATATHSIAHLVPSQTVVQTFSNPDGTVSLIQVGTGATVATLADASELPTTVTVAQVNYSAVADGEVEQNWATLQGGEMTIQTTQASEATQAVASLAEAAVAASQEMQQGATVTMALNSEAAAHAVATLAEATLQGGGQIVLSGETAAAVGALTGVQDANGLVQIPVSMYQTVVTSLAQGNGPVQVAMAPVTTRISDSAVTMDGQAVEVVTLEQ

For the compound `COCC(C)OCC(C)OCC(C)O` (centres undefined), the compound was called inactive in assay [1], in assay [2], in assay [3], in [4], in assay [5] and in assay [6]. Also, the result in assay [7], in assay [8], in assay [9], in assay [10], in assay [11] and in assay [12] was inactive. The result in assay [13], in assay [14], in assay [15] and in assay [16] was inactive.
As usually defined, the AC50 is the midpoint of the concentration-response curve, whichever way the signal moves. As for `O=c1c(-c2ccc(O)cc2)coc2cc(O)cc(O)c12`, the result in [17], in assay [1], in assay [18], in assay [19], in [2] and in assay [4] was inactive. For the same compound, the compound was called inactive in [5], in assay [6], in assay [7], in assay [8], in [9] and in assay [10]. Besides, the outcome in assay [11], in assay [12], in [13] and in assay [15] was inactive. Also, the concentration at half-maximal activity (AC50) in assay [7] was 27.1 µM (active); in [9] it was 73.5 µM (active) and 168 µM (active); in assay [11] it was 49.4 µM (active); in assay [14] it was 29.2 µM (active); in [16] it was 29.1 µM (active).
In the case of `O=C(OCCCCCCOC(=O)c1ccccc1)c1ccccc1`, the compound was called inactive in assay [17], in assay [1], in [18], in assay [19], in assay [2] and in assay [4]. Also, the compound was called inactive in assay [5], in assay [6], in assay [7], in [8], in assay [9] and in [10]. Further, the result in assay [11], in assay [12], in assay [13], in assay [14], in assay [15] and in [16] was inactive.
Consider `CCCC(=O)OCCC(C)C`, for which the outcome in assay [1], in assay [18], in assay [2], in assay [6], in assay [7] and in assay [8] was inactive. Further, the outcome in assay [9], in assay [10], in assay [11], in assay [12], in assay [13] and in assay [14] was inactive. Besides, the result in assay [15] and in assay [16] was inactive. Further, the AC50 in assay [5] is 1.84 µM (active).
As to `CCN(Cc1cccc(S(=O)(=O)O)c1)c1ccc(C(=C2C=CC(=[N+](CC)Cc3cccc(S(=O)(=O)O)c3)C=C2)c2ccccc2S(=O)(=O)[O-])cc1`, the outcome in assay [1], in [19], in assay [2], in assay [4], in [5] and in assay [6] was inactive. The compound was classed as inactive in assay [8], in assay [9], in assay [10], in assay [11], in [12] and in [13]. Also, the outcome in assay [14], in assay [15] and in [16] was inactive.
On to `O=CCCCC=O`, for which the result in [1], in [18], in assay [19], in [2], in [3] and in [4] was inactive. Besides, the call in [5], in assay [6], in assay [8], in assay [9], in assay [10] and in [11] was inactive. Besides, the outcome in assay [12] was inactive. For the same compound, the AC50 in [9] was 73.1 µM (active); in [10], 169 µM (active); in [13], 30.3 µM (active); in assay [14], 33.3 µM (active); in assay [15] it was 31.6 µM (active); in assay [16], 31.4 µM (active).

The values are drawn from PubChem BioAssay (EPA / NIEHS).
